According to PubChem BioAssay (NCATS):
“And” between values parts separate entries of the source, which are not always exact repeats. Identical values can stand only once. Results filed as inconclusive are left out. The source made the active and inactive calls. The call rests on the fitted dose curve; in most records, active means well fitted inhibition curve with a large enough effect; inconclusive means small, poorly fitted or top-dose-only effect; inactive means flat fitted curve, though single readings scatter.

Key:
TAB113 = experiment: qHTS profiling for inhibitors of Plasmodium falciparum proliferation (AID 504749); further: potency means the concentration at half of the fitted maximal effect; details: P. falciparum in erythrocytes, SYBR Green DNA, 72 h; series mostly up to 28.7 µM
In short: (§1)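 P. falciparum-infected erythrocytes (0.3% parasitemia, 2.5% hematocrit) incubated with compound 72 h at 37 C, 5% CO2. Parasite DNA detected by SYBR Green after lysis, overnight at room temperature; normalised to 0.29 uM artemisinin and DMSO.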

TAB165 = experiment: as above; details: P. falciparum in erythrocytes, SYBR Green DNA, 72 h; series mostly up to 28.7 µM
In short: as §1

W2 = experiment: as above; details: P. falciparum in erythrocytes, SYBR Green DNA, 72 h; series mostly up to 28.7 µM
In short: as §1

HEK293 = experiment: Cytotoxic Profiling of Annotated Libraries Using Quantitative High-Throughput Screening (AID 1296008); details: Five cell lines viability, CellTiter-Glo ATP luminescence, 48-72 h; max response: active compounds read low; further: potency means the concentration at half of the fitted maximal effect; on max response: on the % scale 0 is the no-effect control and ±100 the full control effect
In short: (§2)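 Cells exposed to compounds for 48 or 72 hr at 37 degrees Celsius. Viability read as ATP-coupled luminescence with CellTiter-Glo after 10 min at room temperature.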

HaCat [1] = experiment: as above; details: Five cell lines viability, CellTiter-Glo ATP luminescence, 48-72 h; max response: active compounds read low
In short: as §2

KB-3-1 = experiment: as above; details: Five cell lines viability, CellTiter-Glo ATP luminescence, 48-72 h; max response: active compounds read low
In short: as §2

NIH3T3 = experiment: as above; details: Five cell lines viability, CellTiter-Glo ATP luminescence, 48-72 h; max response: active compounds read low
In short: as §2

HACAT [2] = experiment: qHTS assay to identify novel small-molecules to repurpose for Merkel cell carcinoma treatment (AID 1296009); details: MCC and control cell lines, CellTiter-Glo viability, 72 h; at 44.8 µM (top of the series) unless noted
In short: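 Cells were treated for 72 hr at 37 degree celsius with compounds in 8- or 11-point dose response. Viability was read by CellTiter-Glo luminescence, normalized to no-cell (cytotoxicity) and DMSO controls.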
Further: nearly all actives have a fitted effect of over 60% in size.

Oc1ccccc1C=NCc1ccccc1
inactive: Potency (TAB113) | Potency (TAB165) | Potency (W2) | max response (HEK293) -3.05% | max response (HaCat [1]) -1.46% | max response (KB-3-1) -4.65% | outcome (NIH3T3)

CCCCCCCCCCCCOCCOCCOCCOCCOCCOCCOCCOCCOCCO
active: Potency (HEK293) 7.5 µM
inactive: max response (HaCat [1]) 0.283% | max response (NIH3T3) -5.79%

NC(N)=NCc1cccc(I)c1
inactive: Potency (TAB113) | Potency (TAB165) | Potency (W2) | max response (KB-3-1) 1.64% and -6.45%

CCCCCCCCNC(C)C(O)c1ccc(SC(C)C)cc1 (stereo not given)
inactive: max response (KB-3-1) 7.32%
active: Potency (TAB113) 0.355 µM | Potency (TAB165) 0.794 µM | Potency (W2) 0.169 µM | Potency (HEK293) 13.3 µM

CCOC(=O)[C@H](CCc1ccccc1)N[C@@H](C)C(=O)N1[C@H](C(=O)O)C[C@H]2CCCC[C@@H]21
inactive: Potency (TAB113) | Potency (TAB165) | Potency (W2) | max response (KB-3-1) 8% and -12.5%

NS(=O)(=O)c1cc(C(=O)O)cc(N2CCCC2)c1Oc1ccccc1
inactive: Potency (TAB113) | Potency (TAB165) | max response (HEK293) 2.69% | max response (HaCat [1]) -7.61% | max response (KB-3-1) 3.66% | max response (NIH3T3) -1.53%

O=c1[nH]c(=O)n([C@H]2C[C@H](O)[C@@H](CO)O2)cc1F
active: Potency (HEK293) 0.0299 µM | Potency (HaCat [1]) 0.0084 µM | Potency (NIH3T3) 0.006 µM
inactive: Potency (TAB113) | Potency (TAB165) | Potency (W2)

CN1CCC[C@@H]1CCO[C@](C)(c1ccccc1)c1ccc(Cl)cc1
inactive: Potency (TAB113) | max response (KB-3-1) -2.14%
active: Potency (W2) 13.5 µM | Potency (HEK293) 15 µM | Potency (HaCat [1]) 26.6 µM

CC(C)(C)CC(C)(C)c1ccc(O)c(-n2nc3ccccc3n2)c1
active: Potency (TAB113) 10 µM | Potency (TAB165) 12.6 µM | Potency (W2) 6.01 µM
inactive: max response (HEK293) -0.0454% | outcome (HaCat [1]) | max response (NIH3T3) 3.67% | outcome (HACAT [2])

O=C(O)C1(C(=O)O)CCC1.[NH2-].[NH2-].[Pt+2]
inactive: Potency (TAB113) | Potency (TAB165) | max response (HEK293) 1.14% | max response (HaCat [1]) 1.48% | max response (NIH3T3) -2.25%

CN(C)CCOC(c1ccc(Cl)cc1)c1ccccn1 (stereo not given)
inactive: Potency (TAB113) | max response (HEK293) -23.8% | max response (KB-3-1) 10.7%
active: Potency (W2) 1.07 µM

Oc1c(Cl)cc(Cl)c(Cl)c1Cc1c(O)c(Cl)cc(Cl)c1Cl
active: Potency (TAB113) 12.6 µM | Potency (TAB165) 7.94 µM | Potency (HEK293) 8.41 µM

CN=C(N)NCCC[C@H](N)C(=O)O
inactive: max response (KB-3-1) -24.2% and -3.13% and -1.75%

C#C[C@]1(O)CC[C@H]2[C@@H]3CCC4=Cc5oncc5C[C@]4(C)[C@H]3CC[C@@]21C
active: Potency (HEK293) 21.1 µM
inactive: Potency (TAB113) | Potency (TAB165) | Potency (W2) | max response (KB-3-1) -24%
